Source: PubChem BioAssay (National Center for Advancing Translational Sciences (NCATS))
HSD17B inhib = HSD17B dehydrogenase inhibition; recombinant HSD17B10, NADH fluorescence kinetic; Potency, µM (highest dose often 57.1 µM), inactives show at the top dose activity change, negative = inhibition, most hits filed as inhibitors; actives 7.6% (n = 75,000); AID 893;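 also: the protocol describes HADH2 (HSD17B10) and not the HSD17B4 of the title; potency is read from the fitted curve at half-maximal effect; % is scaled to controls: 0 for no effect and ±100 for the full control effect; nearly all actives have a fitted effect of over 70% in size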
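Enzyme plus compound, 15 min room temperature; substrate mix added (NAD+ 1 mM, beta-hydroxybutyryl-CoA 90 uM final); plates read kinetically for NADH fluorescence. HADH2 was His-tagged, E. coli-derived, 20 nM.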
A350 autofl = compounds fluorescent in Alexa 350 spectral region | actives 11% (n = 59,000) | Compound autofluorescence, 340/450 nm, Alexa 350 dye-equivalents; hits give high values | max dye-equivalent concentration, M; in the data active = max dye-equivalent concentration above about 10 nM; inconclusive = mostly about 1.1 nM to 9.6 nM
GBA activity = modulators of human glucocerebrosidase; P04062; purified enzyme, resorufin glucoside fluorescence (screen aimed at inhibitors), 20 min; Potency, µM; actives 1.1% (n = 48,000); AID 360; in the data active = potency below about 15 µM; inconclusive = mostly about 16 µM to 33 µM;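 also: potency is read from the fitted curve at half-maximal effect; the screen sought inhibitors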
Target sequence (P04062 whole entry, looked up): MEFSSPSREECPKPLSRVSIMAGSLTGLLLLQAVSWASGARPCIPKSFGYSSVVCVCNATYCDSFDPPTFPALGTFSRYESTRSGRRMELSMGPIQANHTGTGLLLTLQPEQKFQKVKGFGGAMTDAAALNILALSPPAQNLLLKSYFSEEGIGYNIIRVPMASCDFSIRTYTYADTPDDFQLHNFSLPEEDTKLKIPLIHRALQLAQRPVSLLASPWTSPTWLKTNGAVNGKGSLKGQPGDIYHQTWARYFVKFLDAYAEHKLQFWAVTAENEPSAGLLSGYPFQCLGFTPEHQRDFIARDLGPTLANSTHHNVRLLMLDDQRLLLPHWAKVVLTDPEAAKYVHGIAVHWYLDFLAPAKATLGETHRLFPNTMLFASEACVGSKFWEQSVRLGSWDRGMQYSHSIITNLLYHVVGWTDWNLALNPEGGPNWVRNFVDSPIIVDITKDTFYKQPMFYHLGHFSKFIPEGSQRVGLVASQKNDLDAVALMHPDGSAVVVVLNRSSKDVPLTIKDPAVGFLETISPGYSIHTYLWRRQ
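Compounds titrated against 0.2 nM normal enzyme, 30 uM resorufin beta-D-glucopyranoside substrate, citrate/phosphate buffer with taurocholate and tween-20, pH 5.9. Reaction ran 20 min at room temperature; fluorescence (Ex 548/Em 600) gave AC50.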
HADH2 inhib = blocks human hydroxyacyl-CoA dehydrogenase type II; recombinant HADH2, NADH fluorescence, beta-hydroxybutyryl-CoA; Potency, µM (titrated, usually from 57.1 µM), for inactives: top-dose activity change, negative = inhibition, usual class: inhibitors; actives 3.4% (n = 73,000); Q99714; also: potency is read from the fitted curve at half-maximal effect; % is scaled to controls: 0 for no effect and ±100 for the full control effect; nearly all actives have a fitted effect of over 60% in size
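NADH fluorescence (ex 360/em 450 nm) read every 30 s for 4 min; activity taken as last-minus-first time point difference. Enzyme 20 nM, NAD+ 1 mM, beta-hydroxybutyryl-CoA 90 uM, pH 9.0 Tris buffer.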
AID923 = qHTS Assay for Allosteric/Competitive Inhibitors of Caspase-1: Spectroscopic Profiling in AFC Spectral Region; Potency, µM (highest dose often 57.5 µM), for inactives: at the highest dose fluorescence increase, hits mostly activators; compound fluorescence, AFC spectral region (405/520 nm); actives 1.1% (n = 75,000); also: potency is read from the fitted curve at half-maximal effect; 0% is about no effect
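Titrations up to 57 uM read every 20 sec for 3 min (405/520 nm) with 50 nM caspase 1 and 5 uM Ac-WEHD-AFC, pH 7.5 HEPES buffer. Fluorescence-vs-time intercept gave baseline, scaled against on-plate AFC standard.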
4MU fluor = compounds fluorescent in 4-MU spectral region; compound autofluorescence, 340/450 nm, 4-MU equivalents; hits give high values; max dye-equivalent concentration, M; actives 11% (n = 59,000); AID 589; in the data active = max dye-equivalent concentration above about 10 nM; inconclusive = mostly about 1.1 nM to 9.6 nM
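Compounds in 100 mM Tris, pH 8.0, sat 15 min at room temperature before fluorescence was read at 340 nm excitation/450 nm emission; a per-plate six-point 4-MU standard curve converted signals to dye-equivalent concentration at each compound concentration.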
The depositor's hits bear a star; i = inactive; ? = inconclusive; nt = no result given; [ ] = remark or other dose. Most compounds without a hit are left out; they make up all but 13% or so of the library. Unless noted, calls follow the shape of the dose curve; as a rule, active = well fitted curve in the direction sought with a large enough effect; inconclusive = small, poorly fitted or top-dose-only effect, or another doubt; inactive = no such curve, though single readings can be large; an effect the other way counts as inactive or inconclusive.

SMILES	HSD17B inhib	A350 autofl	GBA activity	HADH2 inhib	AID923	4MU fluor
COc1ccc(COC(=O)N/N=C2/C[C@@H](O)[C@@H](O)[C@@H]3[C@H]4C(=O)N(c5ccc(F)cc5F)C(=O)[C@@H]4CC[C@H]23)cc1	3%[11.4 µM]	nt	nt	3%[11.4 µM]	-1%[11.5 µM]	nt
CCC(=O)Nn1c(C)nnc1C	-6%	1.7e-08M*	>77	4%	4%	1.2e-08M*
CC(=O)NCCNc1ccnc(-c2ccccc2C(F)(F)F)n1	?	3.4e-08M*	nt	13%	0%	3.2e-08M*
Cc1ccc(CN2CCN(Cc3ccc(C)o3)[C@@H](C)C2)o1	6%[11.4 µM]	i	nt	4%[11.4 µM]	0%[11.5 µM]	i
CCCS(=O)(=O)N1CCN(c2ccccn2)CC1	32µM*	i	>77	1%	0%	i
CN(C)[C@@H]1C(=O)C(C(N)=O)=C(O)[C@]2(O)C(=O)C3=C(O)c4c(O)ccc(Cl)c4[C@H](O)[C@H]3C[C@@H]12	?	?	nt	?	11%[25.7 µM]	?
CC1(C)Cc2c(C#N)c(NC3CCCCC3)nc(-c3ccco3)c2CO1	16µM*	nt	nt	?	5%	nt
CC(C)(C)S(=O)(=O)c1ccc2nc3c(n2c1)CCCC3	32µM*	2.8e-07M*	>77	?	0%	2.1e-07M*
O=C(Nc1nccs1)c1cc(N2CCOCC2)nc2ccccc12	-13%	1.5e-08M*	?	-4%	-1%	1e-08M*
COc1ccccc1C(=O)Nc1ccc(N2CCN(S(C)(=O)=O)CC2)cc1	?	2.3e-08M*	>77	-11%	1%	2.5e-08M*
Cc1cccc(NS(=O)(=O)c2ccc(Cl)c(C(=O)O)c2)c1	0%	nt	nt	-9%	0%	nt
O=C1OC2(CCCCC2)OC(=O)C1=CNc1ccc2c(c1)OCO2	1%	1e-07M*	>77	28%	0%	6.9e-08M*
O=C(CSC1=NCCN1)Nc1ccccc1	0%[11.4 µM]	i	nt	-17%[11.4 µM]	-2%[11.5 µM]	i
Cn1c(Cc2ccccc2)nnc1SCC(=O)N1CCN(c2ccccc2)CC1	32µM*	1e-07M*	>77	-197%	5%	1e-07M*
Cn1c(=O)c2c(nc(Oc3ccc4c(c3)OCO4)n2Cc2ccc(Cl)cc2)n(C)c1=O	7%	2.1e-08M*	>77	14%	1%	1.7e-08M*
Nn1c(SCC(=O)Nc2ccc(S(=O)(=O)N3CCCC3)cc2)nnc1C(F)(F)F	6%	i	>77	4%	-1%	i
COc1ccccc1CN1CCCC2(CCN(C(=O)c3csnn3)CC2)C1	3%	i	nt	11%	3%	i
COc1ccc(-c2c(C)oc3c(CN4CCN(C)CC4)c(O)ccc3c2=O)cc1	25µM*	nt	nt	16µM*	1%	nt
CCOC(=O)CSC1=Nc2ccccc2C2=NC(CC(=O)NCc3ccc(OC)cc3)C(=O)N12 (centres undefined)	-16%	1.7e-08M*	>77	-16%	-1%	1.9e-08M*
CS(=O)(=O)N1CCC2(CCN(c3ccccn3)CC2)CC1	32µM*	i	nt	2%	-1%	i
Cc1cnc(-c2nnc(N(C)C(=O)c3ccncc3)s2)cn1	-9%	i	>77	0%	0%	i
O=C(CSC1=NCCN1)c1ccccc1	-7%[11.4 µM]	?	nt	4%[11.4 µM]	4%[11.5 µM]	?
Cc1ccc(S(=O)(=O)C(C#N)c2nc3ccccc3nc2N2CCCCC2)cc1 (centres undefined)	8%	nt	nt	2%	5%	nt
O=C(c1cc(N2CCCCC2)nc2ccccc12)N1CCOCC1	nt	7e-08M*	nt	nt	nt	5.9e-08M*
COc1ccccc1CNc1cc(-c2cccc(NS(C)(=O)=O)c2)ncn1	?	i	nt	4%	-3%	i
SMILES	HSD17B inhib	A350 autofl	GBA activity	HADH2 inhib	AID923	4MU fluor
COc1ccc(N2CSC3=C(C#N)C(c4cccc(OC)c4OC)CC(=O)N3C2)cc1 (centres undefined)	?	nt	nt	2µM*	3%	nt
CC1(C)C(=O)C2C[C@]3(O)C4=CC(=O)OC(c5ccoc5)[C@]4(C)CCC3[C@](C)(C2=O)C1CC(=O)O (some centres undefined)	0%	nt	nt	nt	-1%	nt
O=C1CC(Sc2nnnn2C2CCCCC2)C(=O)N1c1ccccc1 (centres undefined)	25µM*	i	>77	-2%	2%	i
O=C(c1ccco1)N1CCN(S(=O)(=O)c2cccs2)CC1	1%	i	>77	-4%	-1%	i
CCC[C@@H]1C[C@@]1(CCC)[C@@H](NC(=O)Oc1ccccc1)c1ccc(C(=O)OC)cc1	-15%	nt	nt	6%	1%	nt
c1ccc(C2=NN[C@@H]3c4ccccc4-c4ccccc4N3C2)cc1	3%[11.4 µM]	?	nt	-5%[11.4 µM]	-2%[11.5 µM]	?
O=C(NCc1ccco1)c1ccc2c(=O)n(CCC3=CCCCC3)c(=O)[nH]c2c1	32µM*	i	>77	-21%	5%	i
CCOC(=O)CSC1=Nc2ccccc2C2=NC(CC(=O)NCc3ccc4c(c3)OCO4)C(=O)N12 (centres undefined)	-11%	1.1e-08M*	>77	-16%	1%	1.1e-08M*
NC(=O)c1ccccc1N=Cc1ccccn1	32µM*	3.3e-07M*	>77	32µM*	3%	4.5e-07M*
Cc1ccc(NC(=O)c2noc3c2CCCCC3)cc1C	15%	i	?	15%	-1%	i
Cc1ccc2c(c1)c(C)c(C)n2CC(O)Cn1nc(C)c(Br)c1C (centres undefined)	?	3e-08M*	?	?	-2%	2.9e-08M*
Cc1nnsc1-c1nc2ccccc2[nH]1	25µM*	6.9e-07M*	>77	32µM*	0%	4.3e-07M*
CCOc1ccc(-c2nnc(-c3cccnc3)o2)cc1OCC	32µM*	1.2e-08M*	>77	-3%	-3%	?
c1ccc(OCCn2c(-c3ccco3)nc3ccccc32)cc1	32µM*	nt	nt	?	0%	nt
CC(NC(=O)c1cccs1)C(c1cccs1)N1CCOCC1 (centres undefined)	13%	i	>77	3%	-2%	i
COc1ccc(OC)c(S(=O)(=O)N2CCN(C34CC5CC(CC(C5)C3)C4)CC2)c1	1%	i	>77	-6%	2%	i
CC(C)[C@@H]1NC(=O)[C@H](CCCCN)NC(=O)[C@H](Cc2c[nH]c3ccccc23)NC(=O)[C@H](Cc2ccc(O)cc2)NC(=O)[C@H](C)N(C)C(=O)[C@H](Cc2ccccc2)NC1=O	6%	i	nt	12%	-3%	i
CCc1nc2sc3c(c2c(=O)o1)CCCC3	nt	i	nt	nt	nt	i
CCn1c(-c2ccco2)nc2ccccc21	?	?	>77	-3%	4%	?
O=C(O)C1CCCCC1C(=O)NCCc1ccc(Cl)cc1 (centres undefined)	193%	3.5e-07M*	>77	-28%	16%	3.5e-07M*
CN(C)CCOC(=O)c1ccc(N)cc1	2%[11.4 µM]	i	nt	-4%[11.4 µM]	2%[11.5 µM]	i
